From PubChem BioAssay AID1851 (National Center for Advancing Translational Sciences (NCATS), 2009)
“And” between values parts separate entries of the source, which are not always exact repeats. Identical values can stand only once. The campaign covered roughly 16,000 compounds. About 5,700 (36%) were called active. Another 24% or so got no clear call; they are omitted. Calls follow the shape of the dose curve; as a rule, active = well fitted curve in the direction sought with a large enough effect; inconclusive = small, poorly fitted or top-dose-only effect, or effect the other way; inactive = no such curve, though single readings can be large or run the other way. The list shows a part of the results.
% is scaled to controls: 0 for no effect and ±100 for the full control effect.

These molecules were tested against Cytochrome P450 1A2 (Homo sapiens) (UniProt P05177) (assay: Cytochrome panel assay with activity outcomes). Details: recombinant CYP, pro-luciferin dealkylation, luminescence, p450-cyp1a2; series mostly up to 57.1 µM; activity, negative = inhibition: at the top concentration.
Sequence of Cytochrome P450 1A2 (Homo sapiens) (P05177 whole entry, looked up): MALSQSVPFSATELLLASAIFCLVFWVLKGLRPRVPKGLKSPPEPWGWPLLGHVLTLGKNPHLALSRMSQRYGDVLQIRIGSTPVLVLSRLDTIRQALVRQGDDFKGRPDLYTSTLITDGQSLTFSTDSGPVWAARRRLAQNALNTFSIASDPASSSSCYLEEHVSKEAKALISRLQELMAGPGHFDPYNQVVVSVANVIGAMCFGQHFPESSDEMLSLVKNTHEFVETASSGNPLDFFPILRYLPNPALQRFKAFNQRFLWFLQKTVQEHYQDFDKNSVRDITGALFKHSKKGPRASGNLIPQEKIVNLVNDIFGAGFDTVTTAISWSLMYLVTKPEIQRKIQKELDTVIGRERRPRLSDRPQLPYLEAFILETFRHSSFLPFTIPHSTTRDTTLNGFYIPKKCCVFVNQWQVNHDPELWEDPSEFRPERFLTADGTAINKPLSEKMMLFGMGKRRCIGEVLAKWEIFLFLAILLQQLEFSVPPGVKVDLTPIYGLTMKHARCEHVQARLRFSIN
With CCOC(=O)N1CCC(NC(=O)CSCc2cnn(-c3ccccc3)c2-n2cccc2)CC1 the “activity, negative = inhibition” value was -21.3% (inactive). With O=C1OC2CC3CC1CC(O)(C3)C2 (stereo not drawn) the “activity, negative = inhibition” value was -7.13% (inactive). With CC1(C)[C@@H]2CC[C@@](C)(C2)[C@H]1OC(=O)c1ccccc1C(=O)O the activity, negative = inhibition was 2.82% [at 11.4 µM] (inactive). With COCCn1c(=O)c(CCc2ccccc2)nc2cnc(Oc3ccc(OC)cc3)nc21 the AC50 was 15.8 µM (active). For N#Cc1cccc(-c2nc(N3CCNCC3)c3ccccc3n2)c1, the AC50 was 2.51 µM (active). For Cc1ccc(S(=O)(=O)N[C@H](CN)C(=O)O)cc1, the activity, negative = inhibition was -18.5% [at 2.29 µM] (inactive). In the case of c1cncc(-c2ccc3ncnc(N4CCNCC4)c3c2)c1, the AC50 is reported as 1.26 µM (active). In the case of COc1ccc(S(=O)(=O)Nc2ccc(F)cc2)c(C)c1C, the AC50 is reported as 14.1 µM (active). For CC(C)c1ccc(/C(C(=O)O)=C(\O)C(=O)O)cc1, the activity, negative = inhibition was -18.6% [at 11.4 µM] (inactive). In the case of COc1ccc(C(=O)N2CCC3(CCCN(Cc4ccccc4)C3)CC2)cc1, the “activity, negative = inhibition” value is reported as 7.68% (inactive). With CCN(CC)S(=O)(=O)c1cc(C(=O)OC)ccc1Cl the AC50 was 22.4 µM (active). With Cc1ccc2ncc([N+](=O)[O-])n2c1 the AC50 was 6.31 µM (active). CC(C)(CO[C@H]1C[C@H]2CC[C@@]1(C)C2(C)C)[N+](=O)[O-] was tested, and the activity, negative = inhibition was -17.1% [at 11.4 µM] (inactive). In the case of CCc1cccc(N(C)C(N)=Nc2cccc3ccccc23)c1, the “activity, negative = inhibition” value is reported as -7.54% (inactive). In the case of COC(=O)[C@H]1C[C@@H]1[C@H](NC(=O)OCc1ccccc1)c1ccccc1, the AC50 is reported as 0.126 µM (active). With COc1cccc(C(=O)N(C)c2nnc(-c3ccncc3)s2)c1 the AC50 was 12.6 µM (active). With Cc1ccc(S(=O)(=O)/N=C2/NC(=O)/C(=C/c3cccnc3)S2)cc1 the “activity, negative = inhibition” value was -6.98% (inactive). For CCC[C@H](Sc1nc(N)nc2nc[nH]c12)C(=O)O, the activity, negative = inhibition was -9.79% [at 11.4 µM] (inactive). CN(C(=O)COc1cccc(Br)c1)C1CCS(=O)(=O)C1 (stereo not drawn) was tested, and the AC50 was “inactive”. With O=C(Nc1cccc2ccccc12)/C(=C/c1ccc([N+](=O)[O-])cc1)NC(=O)c1ccccc1 the AC50 was 3.16 µM (active). For O=C(O)C1=C/C(=C(/c2ccccc2)c2cc(C(=O)O)c(O)c3ccccc23)c2ccccc2C1=O, the activity, negative = inhibition was -21.5% [at 11.4 µM] (inactive) and -13.1% [at 11.4 µM] (inactive). With N=C(N)c1ccc(N)cc1 the “activity, negative = inhibition” value was 6.37% (inactive). With CCNc1ncc2nc(-c3ccccc3)c(=O)n(C3CC3)c2n1 the AC50 was 2.51 µM (active). With N=C1SCC(=O)N1c1nc(-c2ccccc2)cs1 the AC50 was 1.41 µM (active). With Cc1ccc(Sc2ccc(NC(=O)c3ccc(S(C)(=O)=O)cc3Cl)cc2)cc1 the “activity, negative = inhibition” value was 3.32% (inactive). C[C@@H](C(=O)Nc1ccc2ccccc2c1)[C@H]1C[C@]1(C)[C@H](NS(=O)(=O)c1ccc2ccccc2c1)c1ccccc1 was tested, and the AC50 was “inactive”. In the case of CN(C)CCCCN1CCc2c(n(C)c3ccccc23)C1=O, the activity, negative = inhibition is reported as -14.1% [at 2.29 µM] (inactive). In the case of CCc1c(C)c2c(C)[nH]nc2oc1=O, the AC50 is reported as 5.01 µM (active). For O=C(N/C(=C\c1cccs1)C(=O)N1CCCCCC1)c1ccccc1, the “activity, negative = inhibition” value was -15.2% (inactive). In the case of O=C(C1CCCCC1)N1CC(=O)N2CCc3ccccc3[C@@H]2C1, the AC50 is reported as 10 µM (active). In the case of O=C(CSc1nc(-c2ccccc2)nc2ccccc12)Nc1nccs1, the AC50 is reported as 0.158 µM (active). With Cc1ccc(Cn2ccc(NC(=O)c3cc4nc(-c5ccco5)cc(C(F)(F)F)n4n3)n2)cc1 the AC50 was “inactive”. c1ccc(Nc2ncnc3ccc(-c4cccnc4)cc23)cc1 was tested, and the AC50 was 0.0794 µM (active). In the case of O=c1c(-c2cccc(Cl)c2)nc2cncnc2n1Cc1ccccc1, the AC50 is reported as 1 µM (active). In the case of Cc1ccc(N=Nc2c(=O)[nH]n3c(C)cc(C)nc23)cc1, the AC50 is reported as 12.6 µM (active). O=S(=O)(c1ccccc1)N1CCC2(CC1)CN(c1ncccn1)C2 was tested, and the “activity, negative = inhibition” value was -3.35% (inactive). For CC(C)CO/N=C1/C[C@@H](O)[C@@H](O)[C@@H]2[C@@H]3C(=O)N(C[C@@H]4CCCO4)C(=O)[C@H]3CC[C@H]12, the activity, negative = inhibition was -4.99% [at 11.4 µM] (inactive). In the case of Cc1ccc(C(=O)N2CCN(c3ccc(C(F)(F)F)cn3)CC2)cc1, the AC50 is reported as 14.1 µM (active). In the case of CCCNC(=O)OC[C@@H]1O[C@H](CCON=C(C)C)C=C[C@@H]1Oc1ccc(OC)cc1, the activity, negative = inhibition is reported as -2.59% [at 11.4 µM] (inactive). For Cn1ccc2cc3c(cc21)CCN3C(=O)Nc1cccnc1, the AC50 was 25.1 nM (active) and 3.98 nM (active). For Cc1cccc(Nc2cc(Cl)nc(SCC(=O)O)n2)c1C, the “activity, negative = inhibition” value was 0.128% (inactive). In the case of COc1ccc(-n2c(=O)c(-c3cccs3)nc3cncnc32)cc1, the AC50 is reported as 10 µM (active). For COc1ncc2nc(-c3cc(F)cc(F)c3)c(=O)n(C[C@H]3CCCO3)c2n1, the AC50 was 3.16 µM (active). COc1ccc(NC(=S)N(CCc2nc3cc(C)c(C)cc3[nH]2)Cc2cccnc2)cc1 was tested, and the AC50 was 15.8 µM (active). With CCNc1ncc2nc(-c3cccs3)c(=O)n(CCc3ccccc3)c2n1 the AC50 was 10 µM (active). In the case of CCN1C(=O)[C@H]2[C@H]3[C@H](O)[C@H](O)C/C(=N/O[C@@H]4O[C@@H](COC(C)=O)[C@@H](OC(C)=O)[C@@H](OC(C)=O)[C@H]4OC(C)=O)[C@@H]3CC[C@@H]2C1=O, the activity, negative = inhibition is reported as -12.6% [at 11.4 µM] (inactive). O=S(=O)(Nc1ccc(Cc2ccncc2)cc1)c1cccs1 was tested, and the AC50 was 0.126 µM (active). With CN(CC(=O)N1CCN(c2ccccc2)CC1)S(=O)(=O)c1cnc[nH]1 the “activity, negative = inhibition” value was -17.9% (inactive). With Cc1ccc(Nc2nc(Cl)nc(N(C)C#N)n2)cc1 the AC50 was 3.55 µM (active). In the case of Cc1ccc(-c2nn(-c3ccccc3)cc2/C=N/NS(=O)(=O)c2ccccc2)cc1, the AC50 is reported as 4.47 µM (active). C[N+](C)(C)CC(=O)O was tested, and the “activity, negative = inhibition” value was -10.1% (inactive). For CCN1C(=O)C(CC(=O)Nc2ccc(OC)cc2)N(Cc2cccnc2)C1=S (stereo not drawn), the AC50 was “inactive”. Cc1oc(-c2ccccc2F)nc1CS(=O)(=O)CC(=O)NCCCN(C)C1CCCCC1 was tested, and the AC50 was “inactive”. In the case of CN1CCN(CCCN2c3ccccc3Sc3ccc(Cl)cc32)CC1, the AC50 is reported as 1 µM (active) and 2.51 µM (active). For S=C1NC2=C(C(c3ccc(Br)cc3)N1)N1CCC2CC1 (stereo not drawn), the AC50 was “inactive”. With Cc1ccccc1-c1ccc2ncnc(NC3CC3)c2c1 the AC50 was 0.126 µM (active). Fc1ccc(CSc2ncnc3sc4c(c23)CCCC4)cc1 was tested, and the AC50 was 4.47 µM (active). For CN1CCN(c2nc3cc(C(F)(F)F)ccc3n3cccc23)CC1, the AC50 was 200 nM (active) and 39.8 nM (active). For CN1CCN(CCCN)CC1, the activity, negative = inhibition was -19.9% [at 11.4 µM] (inactive). For Clc1ccc(CO[C@@H](Cn2ccnc2)c2ccc(Cl)cc2Cl)cc1, the AC50 was 0.1 µM (active). OC[C@@H]1O[C@@H](n2cnc3c(NC4CCCC4)ncnc32)[C@H](O)[C@H]1O was tested, and the “activity, negative = inhibition” value was -4.01% (inactive). COc1ccccc1NC(=O)c1nn(-c2cccc(C(F)(F)F)c2)ccc1=O was tested, and the AC50 was 5.01 µM (active). In the case of Cc1ccc(C)c(/C(O)=C2/C(=O)C(=O)N(CCN3CCOCC3)C2c2ccco2)c1 (stereo not drawn), the AC50 is reported as 25.1 µM (active). With COc1ccc(C(=O)CCN(C)C)c2ccccc12 the AC50 was 1.58 µM (active). In the case of COc1ccc(-n2c(=O)c(C)nc3cnc(N(C)C)nc32)cc1, the AC50 is reported as 6.31 µM (active). For Cc1nc2cnc(Oc3ccccc3)nc2n(C2CC2)c1=O, the AC50 was 10 µM (active). In the case of CC(=O)N1CCC2(CCCN(c3ncccn3)C2)CC1, the “activity, negative = inhibition” value is reported as -19.5% (inactive). In the case of CCCNC(=O)OC[C@@H]1O[C@H](CCO/N=C2\c3cc(OC)ccc3O[C@H](c3cccc(OC)c3)[C@H]2O)C=C[C@@H]1Oc1ccc(OC)cc1, the activity, negative = inhibition is reported as -14.6% [at 11.4 µM] (inactive). For CCOC(=O)c1c(C)c(C)n2c1NC(=O)C2, the AC50 was 2 µM (active). For CO[C@@H]1COC(=O)CCC[C@@H](C)[C@H](OC)COC(=O)CCC[C@H]1C, the activity, negative = inhibition was 5.33% [at 11.4 µM] (inactive). With c1ccc2cc(-c3csnn3)ccc2c1 the AC50 was 0.112 µM (active). With CC(=O)N1CCN(c2ccc(NC(=O)c3ccc(C)cc3)cc2)CC1 the “activity, negative = inhibition” value was 0.154% (inactive). In the case of CC1(C)CCC(NC(=O)[C@H](N)CCC(=O)O)CC1, the “activity, negative = inhibition” value is reported as -0.149% (inactive). In the case of OC(CNCc1ccc(F)cc1)(c1ccc(F)cc1)c1ccc(F)cc1, the “activity, negative = inhibition” value is reported as 4.03% (inactive). For CCc1cc2c(NCCO)ncnc2s1, the AC50 was 6.31 µM (active). For N#Cc1ccc(CN2CCC3(CC2)CCN(C(=O)c2ccncc2)CC3)cc1, the “activity, negative = inhibition” value was 12.3% (inactive). c1csc(CNc2cc(-c3ccoc3)ncn2)c1 was tested, and the AC50 was 2 µM (active). With Cc1nc(C(=O)Nc2cccc(Cl)c2Cl)nn1-c1cc(OC(C)C)c(Cl)cc1Cl the “activity, negative = inhibition” value was -8.72% (inactive). In the case of O=C1COc2ccccc2CN1, the “activity, negative = inhibition” value is reported as -7.55% (inactive). With Clc1ccccc1C(Nc1ncccn1)Nc1ncccn1 the activity, negative = inhibition was -16.9% [at 11.4 µM] (inactive). CCOC(=O)NNc1nncc2ccccc12 was tested, and the AC50 was 5.01 µM (active). With CN(C)c1ncc2nc(CCc3ccccc3)c(=O)n(CCc3ccccc3)c2n1 the AC50 was 6.31 µM (active). In the case of COc1ccc(-c2ccc3c(n2)CCCN3C[C@H](O)CN2CCCc3nc(C)c(C)cc32)cc1, the activity, negative = inhibition is reported as -2.83% [at 11.4 µM] (inactive). CCn1c(SCC(=O)c2ccc3ccccc3c2)nnc1-c1cccs1 was tested, and the AC50 was 3.55 µM (active). For c1ncc(-c2ccc3c(c2)OCO3)c(NCCc2cnc[nH]2)n1, the AC50 was 0.398 µM (active). For COc1ccc2c(c1)-c1ccccc1S(=O)(=O)N2C(C)=O, the AC50 was 20 µM (active). N=c1ccn2c(n1)O[C@@H]1[C@@H](O)[C@H](CO)O[C@H]12 was tested, and the “activity, negative = inhibition” value was -3.76% (inactive). CCN1CCN(CCCNC(=O)C(NC(=O)C2CCC(C)CC2)C(C)C)CC1 (stereo not drawn) was tested, and the “activity, negative = inhibition” value was -16.2% (inactive).
